# Results: PubChem BioAssay (NCATS)
# Values without a mark were called inactive. Inconclusive results are not listed. A call without a number means that no potency is given here. Activity calls are given as the source filed them. Calls follow the shape of the dose curve; as a rule, active = well fitted curve in the direction sought with a large enough effect; inconclusive = small, poorly fitted or top-dose-only effect, or another doubt; inactive = no such curve, though single readings can be large; an effect the other way counts as inactive or inconclusive.
# Legend:
# [1] = target: Calcium and integrin-binding protein 1 (Homo sapiens) (UniProt Q99828); assay: Primary qHTS for Identification of Calcium Integrin Binding Protein 1 (CIB1) Competitor (AID 1508620);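 also: GST tagged CIB1 binding a fluorescein labelled alphaIIb integrin peptide tracer; top concentration of the series differs between compounds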
# How it was run: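 Fluorescence polarization competition: GST-tagged CIB1 (1 uM final) preincubated with compound 15 min at room temperature, then FITC-labelled alphaIIb peptide (100 nM final) added. After 15 min at room temperature, polarization read at Ex 480/Em 540.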
# [2] = Primary qHTS for inhibitors of nuclear receptor binding SET domain protein 2 (NSD2) in an isogenic RCH-ACV NSD2 p.E1099K mutant (9B) (AID 1645876); also: nearly all actives have a fitted effect of over 70% in size; also: potency is read from the fitted curve at half-maximal effect
# [3] = target: Phospholipid hydroperoxide glutathione peroxidase GPX4 (Homo sapiens) (UniProt P36969); assay: Primary qHTS Assay for Inhibitors of Recombinant Selenoprotein Glutathione Peroxidase 4 (GPX4) (AID 1845192); also: nearly all actives have a fitted effect of over 65% in size
# How it was run: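 GR-coupled assay: recombinant GPX4 preincubated 30 min with compound at room temperature; final 200 nM GPX4, 1 mM GSH, 0.5 mM cumene hydroperoxide, 0.5 mM NADPH, 100 nM GR, 0.01% BSA, pH 7.5 Tris. NADPH fluorescence (340/450 nm) read at 0 and 15 min.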
# [4] = target: Luciferin 4-monooxygenase (Photinus pyralis) (UniProt P08659); assay: Primary firefly luciferase (FLuc) qHTS assay for identification of artifact compounds. (AID 1845220); conditions: outcome: dose series up to 54.1 µM unless noted; also: nearly all actives have a fitted effect of over 60% in size
# How it was run: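 Titrated compounds were incubated 15 min at RT, protected from light, with luciferin and ATP at 10 uM; reaction started with 10 nM FLuc, luminescence imaged at 5 min, and concentration-response fitted by Hill equation.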
# [5] = Primary fluorescence-based thiol-reactive (MSTI) qHTS assay for identification of artifact compounds. (AID 1845221); also: nearly all actives have a fitted effect of over 65% in size; also: potency is read from the fitted curve at half-maximal effect
# How it was run: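 Curve-fitted percent inhibition (4-parameter Hill) derived from fluorescence, Ex 525/Em 598 nm, scaled with Acetyl-MSTI and MSTI; 1 h incubation at room temperature.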
# [6] = system: Nanoluciferase (engineered Oplophorus gracilirostris luciferase); assay: Primary Nanoluciferase (NLuc) qHTS assay for identification of artifact compounds. (AID 1845222);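 also: NLuc secreted into diluted conditioned medium of S16 cells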
# How it was run: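 qHTS format, against NLuc in S16 cell-conditioned medium. Nano-Glo substrate 1:100 was added after 15 min at room temperature. Luminescence was taken after a further 5 min.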
# CRL-7250 = normal cell line; assay: Cytotoxic Profiling of Annotated Libraries Using Quantitative High-Throughput Screening (AID 1296008); conditions: Five cell lines viability, CellTiter-Glo ATP luminescence, 48-72 h; max response: active compounds read low; also: nearly all actives have a fitted effect of over 60% in size; also: potency is read from the fitted curve at half-maximal effect
# How it was run: (§1)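 Cells exposed to compounds for 48 or 72 hr at 37 degrees Celsius. Viability read as ATP-coupled luminescence with CellTiter-Glo after 10 min at room temperature.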
# NIH3T3 = assay: as above; conditions: Five cell lines viability, CellTiter-Glo ATP luminescence, 48-72 h; max response: active compounds read low
# How it was run: as §1
# C33A = assay: Primary qHTS to identify gynecologic anti-cancer compounds using libraries of approved drugs and bioactive compounds (AID 1345084); conditions: Gynecologic cancer cell panel viability, ATPlite luminescence, 48 h; series mostly up to 57.5 µM; also: nearly all actives have a fitted effect of over 55% in size; also: potency is read from the fitted curve at half-maximal effect
# How it was run: (§2)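 Cytotoxicity screen measuring ATP content by luciferase luminescence. Each compound is applied at five concentrations for 48 h at 37 C with 5% CO2.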
# CAOV3 = assay: as above; conditions: Gynecologic cancer cell panel viability, ATPlite luminescence, 48 h; series mostly up to 57.5 µM
# How it was run: as §2
# CASKI = assay: as above; conditions: Gynecologic cancer cell panel viability, ATPlite luminescence, 48 h; series mostly up to 57.5 µM
# How it was run: as §2
# Es-2 = assay: as above; conditions: Gynecologic cancer cell panel viability, ATPlite luminescence, 48 h; series mostly up to 57.5 µM
# How it was run: as §2
# Hek293T = assay: as above; conditions: Gynecologic cancer cell panel viability, ATPlite luminescence, 48 h, control line for the selectivity index; series mostly up to 57.5 µM
# How it was run: as §2
# JEG-3 = assay: as above; conditions: Gynecologic cancer cell panel viability, ATPlite luminescence, 48 h; series mostly up to 57.5 µM
# How it was run: as §2
# OV90 = assay: as above; conditions: Gynecologic cancer cell panel viability, ATPlite luminescence, 48 h; series mostly up to 57.5 µM
# How it was run: as §2
# PA-1 = assay: as above; conditions: Gynecologic cancer cell panel viability, ATPlite luminescence, 48 h; series mostly up to 57.5 µM
# How it was run: as §2
# Tov-21-G = assay: as above; conditions: Gynecologic cancer cell panel viability, ATPlite luminescence, 48 h; series mostly up to 57.5 µM
# How it was run: as §2
# Tov112D = assay: as above; conditions: Gynecologic cancer cell panel viability, ATPlite luminescence, 48 h; series mostly up to 57.5 µM
# How it was run: as §2
# HEK293 = assay: Cytotoxic Profiling of Annotated Libraries Using Quantitative High-Throughput Screening (AID 1296008); conditions: Five cell lines viability, CellTiter-Glo ATP luminescence, 48-72 h; max response: active compounds read low; also: nearly all actives have a fitted effect of over 60% in size; also: potency is read from the fitted curve at half-maximal effect
# How it was run: as §1
# [7] = Primary redox qHTS assay for identification of artifact compounds. (AID 1845223)
# How it was run: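 Amplex Red (25 uM) and HRP (250 mU/mL) in HBSS, with compounds for 15 min, then 250 uM DTT for 30 min, room temperature, dark. Fluorescence 525/598 nm read; normalized to DMSO and 10 uM DA3003; Hill fit.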
# Sequence of Phospholipid hydroperoxide glutathione peroxidase GPX4 (Homo sapiens) (P36969 whole entry, looked up): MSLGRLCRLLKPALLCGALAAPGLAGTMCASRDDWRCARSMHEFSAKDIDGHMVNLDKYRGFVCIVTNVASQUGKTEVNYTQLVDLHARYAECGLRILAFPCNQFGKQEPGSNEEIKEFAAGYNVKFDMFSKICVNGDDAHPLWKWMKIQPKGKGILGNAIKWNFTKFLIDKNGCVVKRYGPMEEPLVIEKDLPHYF
# Sequence of Calcium and integrin-binding protein 1 (Homo sapiens) (Q99828 whole entry, looked up): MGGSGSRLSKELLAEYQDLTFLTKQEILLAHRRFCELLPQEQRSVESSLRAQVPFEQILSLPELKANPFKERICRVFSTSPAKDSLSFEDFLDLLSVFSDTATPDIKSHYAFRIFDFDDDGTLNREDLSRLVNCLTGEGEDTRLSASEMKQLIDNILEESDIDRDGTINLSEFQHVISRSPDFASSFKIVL
structure (smiles),measurement,setting,value
CC12CCC3C(C1)c1c(cc(O)c(C(=O)c4ccccc4)c1OC3(C)C)O2 (stereo unspecified),Potency,[1],inactive
same,Potency,[2],inactive
same,Potency,[3],inactive
same,outcome,[4],inactive
same,Potency,[5],inactive
same,Potency,[6],inactive
same,outcome,CRL-7250,inactive
same,max response,NIH3T3,3.12%
same,Potency,C33A,inactive
same,Potency,CAOV3,inactive
same,Potency,CASKI,inactive
same,Potency,Es-2,inactive
same,Potency,Hek293T,inactive
same,Potency,JEG-3,inactive
same,Potency,OV90,inactive
same,Potency,PA-1,inactive
same,Potency,Tov-21-G,inactive
same,Potency,Tov112D,inactive
COc1cc(O)c2c(c1)CCC[C@@H](O)[C@H](O)C(=O)/C=C\C[C@H](C)OC2=O,Potency,[1],inactive
same,Potency,[2],8.01 µM (active)
same,Potency,[3],inactive
same,outcome,[4],inactive
same,Potency,[5],inactive
same,Potency,[6],inactive
same,Potency,CRL-7250,5.08 µM (active)
same,Potency,HEK293,6.4 µM (active)
same,Potency,Hek293T,11.2 µM (active)
same,Potency,PA-1,inactive
same,Potency,Tov-21-G,1.78 µM (active)
CN1CCC2=C(C1)c1ccccc1Cc1ccccc12,outcome,[4],inactive
same,Potency,[5],inactive
same,Potency,[7],inactive
same,outcome,CRL-7250,inactive
same,max response,NIH3T3,0.135%
same,Potency,C33A,inactive
same,Potency,CAOV3,inactive
same,Potency,CASKI,inactive
same,Potency,Es-2,inactive
same,Potency,Hek293T,inactive
same,Potency,JEG-3,inactive
same,Potency,OV90,inactive
same,Potency,PA-1,inactive
same,Potency,Tov-21-G,inactive
same,Potency,Tov112D,inactive
Cc1c(N[C@@H](c2nnc(-c3ccc(C#N)cc3)o2)[C@H](C)O)ccc(C#N)c1Cl,Potency,[1],inactive
same,Potency,[3],inactive
same,outcome,[4],inactive
same,Potency,[5],inactive
same,Potency,[6],inactive
same,Potency,[7],inactive
same,outcome,CRL-7250,inactive
same,max response,NIH3T3,4.88%
same,Potency,C33A,inactive
same,Potency,CAOV3,inactive
same,Potency,CASKI,inactive
same,Potency,Es-2,inactive
same,Potency,Hek293T,inactive
same,Potency,JEG-3,inactive
same,Potency,OV90,inactive
same,Potency,PA-1,inactive
same,Potency,Tov-21-G,inactive
same,Potency,Tov112D,inactive
CN1C(=O)N(c2ccc(C#N)c(C(F)(F)F)c2)C(=O)[C@@]1(CO)c1ccccc1,Potency,[1],inactive
same,Potency,[3],inactive
same,outcome,[4],inactive
same,Potency,[5],inactive
same,Potency,[7],inactive
same,outcome,CRL-7250,inactive
same,max response,NIH3T3,4.41%
same,Potency,C33A,inactive
same,Potency,CAOV3,inactive
same,Potency,CASKI,inactive
same,Potency,Es-2,inactive
same,Potency,Hek293T,inactive
same,Potency,JEG-3,inactive
same,Potency,OV90,inactive
same,Potency,PA-1,inactive
same,Potency,Tov-21-G,inactive
same,Potency,Tov112D,inactive
C[C@]12CC[C@H](O)C[C@@]1(O)CC[C@@H]1[C@@H]2CC[C@]2(C)[C@@H](c3ccc(=O)oc3)CC[C@]12O,Potency,[5],inactive
same,Potency,[6],inactive
same,Potency,[7],inactive
same,Potency,CRL-7250,0.0052 µM (active)
same,Potency,HEK293,0.0517 µM (active)
same,max response,NIH3T3,-7.45%
same,Potency,C33A,inactive
same,Potency,CAOV3,inactive
same,Potency,CASKI,inactive
same,Potency,Es-2,inactive
same,Potency,Hek293T,inactive
same,Potency,JEG-3,inactive
same,Potency,OV90,inactive
same,Potency,PA-1,inactive
same,Potency,Tov-21-G,inactive
same,Potency,Tov112D,inactive
COC(=O)C12C(=O)C(C)(O)C(=O)C1(C)C(C)=CC1C34CCC(OC3=O)C(C)(C)C4CCC12C (stereo unspecified),Potency,[1],inactive
same,Potency,[2],inactive
same,outcome,[4],inactive
same,Potency,[6],inactive
same,Potency,[7],inactive
same,max response,CRL-7250,-8.47%
same,max response,HEK293,-13.4%
same,max response,NIH3T3,-10.7%
same,Potency,C33A,inactive
same,Potency,CAOV3,inactive
same,Potency,CASKI,inactive
same,Potency,Es-2,inactive
same,Potency,Hek293T,inactive
same,Potency,JEG-3,inactive
same,Potency,OV90,inactive
same,Potency,PA-1,inactive
same,Potency,Tov-21-G,inactive
same,Potency,Tov112D,inactive
C[C@]12CC[C@H](O)C[C@@H]1CC[C@@H]1[C@@H]2CC[C@]2(C)[C@@H](C3=CC(=O)OC3)CC[C@]12O,Potency,[2],2.84 µM (active)
same,Potency,[3],inactive
same,outcome,[4],inactive
same,Potency,[5],inactive
same,Potency,[6],inactive
same,Potency,[7],inactive
same,Potency,CRL-7250,4.53 µM (active)
same,Potency,HEK293,5.08 µM (active)
same,max response,NIH3T3,3.54%
same,Potency,C33A,7.94 µM (active)
same,Potency,CASKI,inactive
same,Potency,Es-2,8.91 µM (active)
same,Potency,JEG-3,inactive
same,Potency,OV90,inactive
CCCCCCC1C(=O)O[C@H](C)[C@H](NC(=O)c2cccc(NC=O)c2O)C(=O)O[C@@H](C)[C@@H]1OC(=O)CC(C)C (stereo partly specified),Potency,[1],inactive
same,Potency,[2],0.0115 µM (active)
same,Potency,[3],inactive
same,outcome,[4],inactive
same,Potency,[5],1.89 µM (active)
same,Potency,[6],inactive
same,Potency,CRL-7250,0.58 µM (active)
same,Potency,HEK293,0.164 µM (active)
same,Potency,CAOV3,3.16 µM (active)
same,Potency,CASKI,1 µM (active)
same,Potency,Es-2,0.355 µM (active)
same,Potency,JEG-3,inactive
same,Potency,OV90,0.355 µM (active)
same,Potency,Tov112D,inactive
C=C(C)C(=O)O[C@H]1[C@@H]2[C@H](C)C(=O)O[C@@H]2C[C@@H](C)[C@@H]2C=CC(=O)[C@]21C,Potency,[1],inactive
same,Potency,[2],2.01 µM (active)
same,Potency,[3],inactive
same,outcome,[4],inactive
same,Potency,[5],inactive
same,Potency,[7],inactive
same,Potency,CRL-7250,2.86 µM (active)
same,Potency,HEK293,3.6 µM (active)
same,Potency,NIH3T3,8.05 µM (active)
same,Potency,C33A,12.6 µM (active)
same,Potency,CAOV3,10 µM (active)
same,Potency,Hek293T,5.62 µM (active)
same,Potency,OV90,3.55 µM (active)
same,Potency,PA-1,3.16 µM (active)
same,Potency,Tov-21-G,8.91 µM (active)
same,Potency,Tov112D,8.91 µM (active)
COc1cc(C(=O)N2CC[C@@H](O)[C@@H](N)C2)cc2nc(-c3cc4ccccc4n3CC3CC3)n(C)c12,Potency,[1],inactive
same,Potency,[2],20.9 µM (active)
same,Potency,[3],inactive
same,Potency,CRL-7250,20.9 µM (active)
same,Potency,HEK293,14.8 µM (active)
COC1CCCC(C)OC(=O)Cc2cc(O)cc(O)c2C(=O)C1 (stereo unspecified),Potency,[1],inactive
same,Potency,[2],2.84 µM (active)
same,Potency,[3],inactive
same,outcome,[4],inactive
same,Potency,[6],inactive
same,Potency,[7],inactive
same,Potency,CRL-7250,14.3 µM (active)
same,Potency,HEK293,3.6 µM (active)
same,Potency,CAOV3,inactive
same,Potency,CASKI,inactive
same,Potency,OV90,inactive
same,Potency,PA-1,11.2 µM (active)
same,Potency,Tov-21-G,inactive
CC(C)[C@H]1OC(=O)[C@H](Cc2ccccc2)N(C)C(=O)[C@@H](C(C)C)OC(=O)[C@H](Cc2ccccc2)N(C)C(=O)[C@@H](C(C)C)OC(=O)[C@H](Cc2ccccc2)N(C)C1=O,Potency,[2],6.82 µM (active)
same,Potency,[3],inactive
same,outcome,[4],inactive
same,Potency,[5],inactive
same,Potency,[6],inactive
same,Potency,CRL-7250,4.85 µM (active)
same,Potency,HEK293,6.11 µM (active)
same,Potency,C33A,inactive
same,Potency,CAOV3,inactive
same,Potency,CASKI,inactive
same,Potency,Es-2,inactive
same,Potency,JEG-3,inactive
same,Potency,OV90,inactive
same,Potency,PA-1,7.94 µM (active)
same,Potency,Tov-21-G,inactive
same,Potency,Tov112D,inactive
